A selection: hits, their analogues and other compounds. The true share with any hit is near 1.5%.
MCL1-BIM inh = inhibitors of human MCL1 binding to BIM-BH3 peptide; Q07820; GST-MCL1 / FITC-Bim-BH3 fluorescence polarization; inhibition, % at 10.9 µM; hit rate 0.68% among 320,000; AID 2057;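 active means inhibition above the mean inhibition of all tested compounds plus 3 SD, set per campaign, cut at about 40% in these data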;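 further: higher means more loss of mP so more displacement of Bim peptide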
eLon inh = E. coli protease La inhibition | P0A9M0 | purified E. coli Lon protease, fluorescence polarization | inhibition, % at 7.94 µM | hit rate 0.42% among 360,000; in the data active means inhibition above about 13%, passing the limit was not always enough
Bcl-xL primary = inhibitors of human Bcl-xL; inhibition, % at 10.9 µM; GST-Bcl-xL / FITC-Bim BH3 peptide fluorescence polarization; Q07817; AID 2129; hit rate 0.7% among 320,000;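 active means inhibition above the mean of all tested compounds plus 3 SD, cutoff set per campaign, cut at about 30% in these data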;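 further: inhibitors lower millipolarization by displacing the labeled peptide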
Target sequence (Q07817 whole entry, looked up): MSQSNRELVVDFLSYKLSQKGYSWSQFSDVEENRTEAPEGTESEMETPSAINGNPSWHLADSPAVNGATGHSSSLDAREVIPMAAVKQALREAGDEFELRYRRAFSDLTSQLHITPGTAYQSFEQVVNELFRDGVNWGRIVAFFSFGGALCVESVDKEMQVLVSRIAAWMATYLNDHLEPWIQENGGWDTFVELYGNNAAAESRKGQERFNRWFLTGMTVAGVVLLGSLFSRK
GLD-1 RNA inh = GLD-1-TGE RNA interaction inhibition (C. elegans) | inhibition, % at 5.96 µM | hit rate 0.44% among 320,000 | purified GLD-1 + fluorescein TGE RNA, fluorescence polarization | Q17339;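 active means percent inhibition above a per-plate cutoff, the plate mean of test compounds plus 3 SD, cut at about 30% in these data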
MEX-5 binding = C. elegans MEX-5 TCR-2 RNA binding activity. Q9XUB2. activity score (negative = inhibition of binding), % at 10 µM. MEX-5/FITC-TCR2 RNA binding, fluorescence polarization; stronger effect = lower value. AID 1832. hit rate 0.38% among 300,000;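 active means inhibition past about -25% in most replicates, and total fluorescence under double the plate's negative control median, limit read from the data; inconclusive means replicates evenly split on the limit, or fluorescence at least double controls; inactive means too little inhibition in most replicates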
Target sequence (Q9XUB2 whole entry, looked up): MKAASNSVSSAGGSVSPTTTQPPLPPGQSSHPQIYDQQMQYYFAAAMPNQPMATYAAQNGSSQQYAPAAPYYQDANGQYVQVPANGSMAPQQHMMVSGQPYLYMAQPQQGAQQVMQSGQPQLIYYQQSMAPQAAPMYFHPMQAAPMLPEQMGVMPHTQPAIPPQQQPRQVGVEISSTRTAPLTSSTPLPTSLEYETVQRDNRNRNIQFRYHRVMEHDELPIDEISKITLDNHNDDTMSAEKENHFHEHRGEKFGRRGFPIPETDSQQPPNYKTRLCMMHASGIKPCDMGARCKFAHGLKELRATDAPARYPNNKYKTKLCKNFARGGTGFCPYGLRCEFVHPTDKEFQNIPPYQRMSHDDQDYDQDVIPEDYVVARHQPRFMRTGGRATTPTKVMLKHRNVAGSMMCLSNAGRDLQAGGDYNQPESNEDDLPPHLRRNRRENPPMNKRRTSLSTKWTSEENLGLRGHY
EBV gp42 inh = EBV gp42 inhibition; Q1HVG2; Fluorescence polarization binding assay, mP read-out; inhibition, % (tested at 21.74 µM); hit rate 0.42% among 220,000; in the data active means inhibition above about 50%
BCLXL inh confirm = counter-screen for MCL1 inhibitors: confirmation of human Bcl-xL inhibitors | shares compounds with MCL1-BIM inh | GST-Bcl-xL / FITC-Bim BH3 peptide FP binding | inhibition, % at 10.9 µM | hit rate 54% among 1,700 | AID 2166;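 active means inhibition above a cutoff equal to the mean inhibition of all tested compounds plus 3 SD, cut at about 30% in these data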
MCL1 inh confirm = MCL1-BIM-BH3 interaction inhibition, confirmation; shares compounds with MCL1-BIM inh; GST-MCL1 / FITC-Bim-BH3 fluorescence polarization; inhibition, % at 10.9 µM; hit rate 61% among 1,700;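 active means inhibition above the average of all tested compounds plus 3 SD, cut at about 40% in these data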
Hits are given with their value; . = inactive; ? = inconclusive; / = not tested or not shown.

SMILES | MCL1-BIM inh | eLon inh | Bcl-xL primary | GLD-1 RNA inh | MEX-5 binding | EBV gp42 inh | BCLXL inh confirm | MCL1 inh confirm
O=C(c1cc(-c2ccccn2)nc2ccc(Cl)cc12)N1CCN(CCc2ccccc2)CC1 | . | . | . | . | . | . | / | /
COc1ccc(C(=O)/C=C/Nc2cccc(O)c2)cc1 | 48 | . | 46 | . | . | . | / | /
O=c1c2cc(Br)ccc2nc2n1CCCCC2 | . | . | . | . | . | . | / | /
COc1cc(SC)ccc1C(=O)Nc1cccc(S(=O)(=O)NC2=NCCCCC2)c1 | . | . | . | 165 | . | / | / | /
CCOc1ccc(N=Nc2c(=O)[nH]n3c(=O)c4c([nH]c23)CCCC4)cc1 | . | . | . | . | ? | . | / | /
Clc1ccccc1Nc1nc(NCC2CC2)nc2ccsc12 | / | . | / | / | / | / | / | /
COc1ccc(S(=O)(=O)N(C)c2ccc(C(=O)NCc3ccccn3)cc2)cc1 | . | . | . | . | . | / | / | /
CCCOc1ccc(F)cc1-c1cc(C(=O)Nc2ccc(OC)cc2C)[nH]n1 | / | . | / | / | / | / | / | /
CC1(C)CNc2cc(N)ccc2S1 | 66 | . | . | . | . | . | 32 | 43
COc1ccc(C(=O)O/N=C(/c2cccs2)C(C)(C)C)cc1 | . | . | . | 138 | . | . | / | /
CCCCC1=CC2=CC(=O)C(C)(OC(=O)c3ccc(Cl)nc3)C(=O)C2=CO1 (stereo not drawn) | 65.6 | / | 51.8 | 67.9 | -28.6 | / | 47.9 | 64.7
O=C(Nc1ccc([N+](=O)[O-])cc1)c1ccc(S(=O)(=O)N2CCCC2)cc1 | 58 | . | . | . | . | / | . | .
O=C1SC(SCc2ccccc2)=N/C1=C\c1ccco1 | 43.0 | . | . | . | . | . | . | .
Cc1cccc(C)c1NC(=O)COC(=O)c1cc[n+]([O-])cc1 | . | . | . | . | . | / | / | /
C[C@@H]1CN([C@H](C)CO)C(=O)c2cc(Br)cnc2O[C@H]1CN(C)C(=O)Nc1ccc2c(c1)OCO2 | / | . | / | / | / | / | / | /
COc1cccc(CC(=O)OCC(=O)NCCc2ccc(F)cc2)c1 | . | . | . | . | / | / | / | /
O=C(CN1C(=O)/C(=C/c2ccco2)SC1=S)Nc1ccc(C(=O)O)c(O)c1 | 72.9 | . | . | . | -27.6 | / | . | 48.3
Cc1cc(C=C2C(=O)CCCC2=O)c(C)n1-c1ccccc1 | . | . | . | . | . | . | / | /
O=[N+]([O-])c1c(NCCCO)cc(SCc2ccco2)c2nonc12 | 59.3 | . | 31.4 | . | . | . | . | .
COc1ccc(NC(=S)NNc2ccc(S(=O)(=O)Nc3ccccc3C(=O)O)cc2[N+](=O)[O-])cc1 | . | . | . | . | -87 | . | / | /
CCN(CC(=O)Nc1c(F)cccc1F)C(=O)c1cccnc1Sc1ccccc1 | . | . | . | . | . | / | / | /
N#CC1=C(N)C(C#N)(C#N)C2(CCC3(CC2)OCCO3)C2CC3(CC=C12)OCCO3 (stereo not drawn) | . | . | . | . | . | . | / | /
CC(C)(C)OC(=O)NCCCCC1=CC2=CC(=O)C(C)(OC(=O)c3ccco3)C(=O)C2=CO1 (stereo not drawn) | 61.2 | / | . | 48.9 | . | / | . | .
CCOC(=O)c1ccc(NC(=O)CSc2nc(C)cc(=O)[nH]2)cc1 | 41 | . | . | . | . | . | . | 51
Cc1cnccc1CN(C)C(=O)CC1C(=O)NCCN1CC1CCCCC1 (stereo not drawn) | . | . | . | . | . | . | / | /
SMILES | MCL1-BIM inh | eLon inh | Bcl-xL primary | GLD-1 RNA inh | MEX-5 binding | EBV gp42 inh | BCLXL inh confirm | MCL1 inh confirm
COc1ccc2nc(-n3c(O)c(C4=c5ccccc5=NC4=O)[nH]c3=S)sc2c1 | 67.5 | . | . | . | . | 115.1 | 32.6 | 91.7
CC(=O)n1cc([C@H]2C=C(C(=O)N3CCN(Cc4ccccc4)CC3)O[C@@H](OCCCCO)C2)c2ccccc21 | 70.5 | . | . | . | . | . | . | .
CCOc1ccc(OCCC(=O)OCC(=O)c2c(N)n(C)c(=O)n(C)c2=O)cc1 | . | . | . | . | . | / | / | /
CCN(CC)CCn1c2c(c(SCC(=O)Nc3ccccc3Cl)nc1=O)CCC2 | . | . | . | . | . | / | / | /
CN1CC=C2C(C#N)=C(N)C(C#N)(C#N)C(c3cccc(Cl)c3Cl)C2C1 (stereo not drawn) | 88 | . | 83 | 68 | -29 | 86 | 56 | 61
O=C(O)CC(C(=O)O)N1C(=O)/C(=C/C=C/c2ccco2)SC1=S (stereo not drawn) | 75.2 | . | 41.5 | . | -65.6 | . | . | .
Cc1cc(Cl)ccc1N(CC(=O)N(C)Cc1ccccc1)S(C)(=O)=O | / | . | / | / | / | / | / | /
COC(=O)C(N)Cc1ccc(O)cc1 (stereo not drawn) | . | . | . | . | . | . | / | /
CCCCC1=CC2=C(c3ccco3)C(=O)C(C)(OC(=O)c3ccc(OC)cc3)C(=O)C2=CN1CCN1CCOCC1 (stereo not drawn) | 93 | . | 72 | 41 | -38 | . | . | .
CCOC(=O)c1c(C)oc2c1c(C=NCC1CCCO1)c(O)c1ccccc12 (stereo not drawn) | / | . | / | / | / | . | / | /
O=c1c2ccccc2oc2cc(-c3ccc(CN4CCOCC4)cc3)ccc12 | . | . | . | . | / | / | / | /
Nc1nn2cc(-c3ccc(Br)cc3)nc2c2ccccc12 | . | . | . | . | . | . | / | /
O=C1CC(c2ccc3ccccc3c2)NN1 (stereo not drawn) | 42.1 | . | . | . | / | / | . | .
O=C(Nc1ccccc1)c1ccc2nc(-c3ccco3)c(-c3ccco3)nc2c1 | 40 | . | . | . | . | . | . | 47
CCCCN(CC(=O)NCCOC)C(=O)Cn1nnc2ccccc21 | . | . | . | . | . | . | / | /
COc1ccc(-n2c(SCC(=O)Nc3ccc(Br)cc3)nc(O)cc2=O)cc1 | . | . | . | . | / | . | / | /
COc1ccc(NC(=O)c2sc3nc(-c4cccnc4)ccc3c2N)cc1 | 111.9 | . | 107.8 | 68.7 | -54.7 | 84.5 | 113.0 | 137.2
c1ccc(Nc2cccc(Nc3ccccc3)c2)cc1 | . | . | . | . | . | . | / | /
CC1(C2CC2)NC(=O)N(CC(=O)N2CCN(S(=O)(=O)c3ccc(F)c(F)c3)CC2)C1=O (stereo not drawn) | . | . | . | . | / | / | / | /
COc1ccc(/C=C(\C#N)C(=O)OCC(=O)NCc2ccccc2)cc1 | . | . | . | . | . | . | / | /
CC(C)(C)OC(=O)NCCCC1=CC2=CC(=O)C(C)(OC(=O)C3CCCC3)C(=O)C2=CO1 (stereo not drawn) | 74.0 | / | 65.3 | 78.8 | . | / | 47.6 | 66.5
Cc1ccc(NCc2nc3ccccc3n2C)cc1 | . | . | . | . | . | . | / | /
